Reference: PubChem BioAssay (EPA / NIEHS)
Values joined by “and” are separate entries in the source; they are usually repeats but may differ in a detail not shown here. Identical values can stand only once. A structure can be active in one record and inactive in another. Active and inactive are the calls of the source. How the source made its calls: active means hit-call score of the fitted dose curve at least 0.9, where 1 is the maximum; inactive means score below 0.9.

Legend:
[1] = read-out: Thrombomodulin, THBD (gene 7056); assay: BSK_CASM3C_Thrombomodulin: BioMAP Diversity Plus: CASM3C Assay for Thrombomodulin Biomarker Activity (AID 2283051); conditions: primary human coronary artery smooth muscle cells; actives raise or lower the signal;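 further: thrombomodulin protein level measured by ELISA 24 h after dosing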
[2] = read-out: Tissue Factor, F3 (gene 2152); assay: BSK_CASM3C_TissueFactor: BioMAP Diversity Plus: CASM3C Assay for Tissue Factor Biomarker Activity (AID 2283052); conditions: primary human coronary artery smooth muscle cells; actives raise or lower the signal;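 further: cell surface tissue factor protein level read by ELISA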
[3] = read-out: Interferon-gamma inducible Protein 10 (IP10), CXCL10 (gene 3627); assay: BSK_hDFCGF_IP10: BioMAP Diversity Plus: hDFCGF Assay for Interferon-gamma inducible Protein 10 (IP10) Biomarker Activity (AID 2283053); conditions: primary human foreskin fibroblasts; actives raise or lower the signal
Method in brief: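 ELISA quantification of IP-10 after a 24 h chemical exposure of human dermal foreskin fibroblast primary cultures. Both increases and decreases versus DMSO fitted.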

[4] = read-out: Urokinase-type plasminogen activator receptor (uPAR), PLAUR (gene 5329); assay: BSK_CASM3C_uPAR: BioMAP Diversity Plus: CASM3C Assay for Urokinase-type plasminogen activator receptor (uPAR) Biomarker Activity (AID 2283054); conditions: primary human coronary artery smooth muscle cells; actives raise or lower the signal;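 further: cell-surface uPAR protein level quantified by ELISA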
[5] = read-out: Vascular cell adhesion molecule 1 (VCAM1), VCAM1 (gene 7412); assay: BSK_CASM3C_VCAM1: BioMAP Diversity Plus: CASM3C Assay for Vascular cell adhesion molecule 1 (VCAM1) Biomarker Activity (AID 2283055); conditions: primary human coronary artery smooth muscle cells; actives raise or lower the signal;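 further: VCAM-1 protein level quantified by ELISA on the cells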
[6] = read-out: Collagen III, COL3A1 (gene 1281); assay: BSK_hDFCGF_CollagenIII: BioMAP Diversity Plus: hDFCGF Assay for Collagen III Biomarker Activity (AID 2283056); conditions: primary human foreskin fibroblasts; actives raise or lower the signal
Method in brief: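 hDFCGF primary human dermal fibroblasts; 24 h chemical exposure; collagen III by ELISA; bidirectional curve fit vs DMSO baseline (gain or loss of signal).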

[7] = read-out: Epidermal growth factor receptor (EGFR), EGFR (gene 1956); assay: BSK_hDFCGF_EGFR: BioMAP Diversity Plus: hDFCGF Assay for Epidermal growth factor receptor (EGFR) Biomarker Activity (AID 2283057); conditions: primary human foreskin fibroblasts; actives raise or lower the signal
Method in brief: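 EGFR levels by ELISA in human dermal fibroblast cultures, 24 h post-treatment, fitted bidirectionally versus DMSO. Parallel wells stained with sulforhodamine B to detect overt cytotoxicity.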

[8] = read-out: Interleukin-8 (IL8), CXCL8 (gene 3576); assay: BSK_hDFCGF_IL8: BioMAP Diversity Plus: hDFCGF Assay for Interleukin-8 (IL8) Biomarker Activity (AID 2283058); conditions: primary human foreskin fibroblasts; actives raise or lower the signal
Method in brief: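 ELISA read-out of IL-8 from primary human foreskin fibroblast cultures taken 24 h after dosing; values are bidirectional fits relative to DMSO vehicle.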

[9] = BSK_hDFCGF_Proliferation: Cell Proliferation Assessment in the BioMAP Diversity Plus: hDFCGF Assay (AID 2283059); conditions: primary human foreskin fibroblasts;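 further: curves fitted for both rise and fall of signal versus DMSO baseline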
Method in brief: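 Sub-confluent human foreskin fibroblast cultures receive test chemical […]. Relative cell number is quantified by sulforhodamine B staining (0.1%, after 10% TCA fixation) at 560 nm, with bidirectional fitting referenced to DMSO.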

[10] = read-out: Macrophage colony-stimulating factor (MCSF), CSF1 (gene 1435); assay: BSK_hDFCGF_MCSF: BioMAP Diversity Plus: hDFCGF Assay for Macrophage colony-stimulating factor (MCSF) Biomarker Activity (AID 2283060); conditions: primary human foreskin fibroblasts; actives raise or lower the signal
Method in brief: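 ELISA read-out of M-CSF in human dermal foreskin fibroblast cultures, 24 h after chemical dosing; gain or loss of signal fitted bidirectionally relative to DMSO baseline.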

[11] = BSK_hDFCGF_SRB: Viability Assessment in the BioMAP Diversity Plus: hDFCGF Assay (AID 2283061); conditions: primary human foreskin fibroblasts;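 further: cells exposed to compound for 24 h before the read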
Method in brief: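 Primary human foreskin fibroblasts; 24 h post-dose; fixed 10% TCA, stained 0.1% SRB, A560 read; total protein as overt cytotoxicity measure; curves fit bidirectionally vs DMSO control.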

[12] = read-out: TIMP metallopeptidase inhibitor 1 (TIMP1), TIMP1 (gene 7076); assay: BSK_hDFCGF_TIMP1: BioMAP Diversity Plus: hDFCGF Assay for TIMP metallopeptidase inhibitor 1 (TIMP1) Biomarker Activity (AID 2283062); conditions: primary human foreskin fibroblasts; actives raise or lower the signal
Method in brief: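 ELISA readout of TIMP-1 from human dermal foreskin fibroblast cultures 24 h post-dosing. Curves were fitted in both directions against DMSO baseline, with SRB total-protein staining in parallel cultures as a cytotoxicity check.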

[13] = read-out: Monokine induced gamma interferon (MIG), CXCL9 (gene 4283); assay: BSK_hDFCGF_MIG: BioMAP Diversity Plus: hDFCGF Assay for Monokine induced gamma interferon (MIG) Biomarker Activity (AID 2283063); conditions: primary human foreskin fibroblasts; actives raise or lower the signal
Method in brief: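 Fibroblasts (human foreskin, primary) dosed, 24 h, MIG by ELISA; fit bidirectional vs DMSO.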

[14] = read-out: Matrix Metallopeptidase 1 (MMP1), MMP1 (gene 4312); assay: BSK_hDFCGF_MMP1: BioMAP Diversity Plus: hDFCGF Assay for Matrix Metallopeptidase 1 (MMP1) Biomarker Activity (AID 2283064); conditions: primary human foreskin fibroblasts; actives raise or lower the signal
Method in brief: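 MMP1 levels quantified by ELISA 24 h after dosing human dermal fibroblast cultures, with parallel SRB total-protein staining for overt cytotoxicity. Data fitted in both directions against DMSO baseline.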

[15] = read-out: Vascular cell adhesion molecule 1 (VCAM1), VCAM1 (gene 7412); assay: BSK_hDFCGF_VCAM1: BioMAP Diversity Plus: hDFCGF Assay for Vascular cell adhesion molecule 1 (VCAM1) Biomarker Activity (AID 2283065); conditions: primary human foreskin fibroblasts; actives raise or lower the signal;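 on AC50: VCAM-1 protein level quantified by ELISA after 24 h chemical exposure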
Method in brief: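 ELISA read-out of VCAM-1 on human skin fibroblasts, 24 h post-dose; gain or loss of signal fitted bidirectionally against DMSO baseline.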

[16] = read-out: Plasminogen activator inhibitor-1 (PAI1), SERPINE1 (gene 5054); assay: BSK_hDFCGF_PAI1: BioMAP Diversity Plus: hDFCGF Assay for Plasminogen activator inhibitor-1 (PAI1) Biomarker Activity (AID 2283066); conditions: primary human foreskin fibroblasts; actives raise or lower the signal
Method in brief: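 PAI-1 levels in human dermal foreskin fibroblasts were quantified by ELISA 24 h after dosing, with gain or loss analysed against DMSO. Overt cytotoxicity was checked by sulforhodamine B total-protein staining in parallel cultures.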

[17] = read-out: Intercellular Adhesion Molecule 1 (ICAM1), ICAM1 (gene 3383); assay: BSK_KF3CT_ICAM1: BioMAP Diversity Plus: KF3CT Assay for Intercellular Adhesion Molecule 1 (ICAM1) Biomarker Activity (AID 2283067); conditions: primary human keratinocytes with fibroblasts; actives raise or lower the signal
Method in brief: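 ELISA readout of ICAM-1; KF3CT human skin co-culture (keratinocytes + foreskin fibroblasts), 24 h post-dose; gain/loss fit vs DMSO baseline.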

[18] = read-out: Interferon-gamma inducible Protein 10 (IP10), CXCL10 (gene 3627); assay: BSK_KF3CT_IP10: BioMAP Diversity Plus: KF3CT Assay for Interferon-gamma inducible Protein 10 (IP10) Biomarker Activity (AID 2283068); conditions: primary human keratinocytes with fibroblasts; actives raise or lower the signal
Method in brief: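 ELISA read-out of IP-10 after 24 h chemical dosing of human skin primary co-culture (keratinocytes, foreskin fibroblasts). Gain or loss of signal relative to DMSO, bidirectional curve fit.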

[19] = BSK_KF3CT_SRB: Viability Assessment in the BioMAP Diversity Plus: KF3CT Assay (AID 2283069); conditions: primary human keratinocytes with fibroblasts;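 further: read 24 h after compound addition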
Method in brief: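 Cytotoxicity was gauged by SRB staining (0.1% SRB, 10% TCA fixation, 560 nm) of parallel cultures at 24 h. The cells were primary human skin keratinocytes co-cultured with fibroblasts, and activity was fitted in both directions against DMSO.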

[20] = read-out: Interleukin-1 alpha (IL1a), IL1A (gene 3552); assay: BSK_KF3CT_IL1a: BioMAP Diversity Plus: KF3CT Assay for Interleukin-1 alpha (IL1a) Biomarker Activity (AID 2283070); conditions: primary human keratinocytes with fibroblasts; actives raise or lower the signal
Method in brief: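 IL-1a was detected by ELISA 24 h after chemical treatment of a co-culture of human skin keratinocytes and foreskin fibroblasts. Gain or loss of signal was fitted against the DMSO baseline.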

Measured: AC50

COP(=S)(OC)Oc1ccc(S(=O)(=O)N(C)C)cc1
active: [9] 28.2 µM
inactive: all other assays above

CCNc1nc(NC(C)(C)C)nc(SC)n1
active: [20] 20 µM
inactive: all other assays above

BrCCBr
inactive: all assays above

O=S(=O)(c1ccc(Cl)cc1)c1ccc(Cl)cc1
active: [15] 5.32 µM
inactive: all other assays above

CC(C)(OO)c1ccccc1
active: [3] 32.7 µM | [6] 20 µM | [7] 35.8 µM | [8] 38.1 µM | [9] 6.71 µM | [10] 28.9 µM | [11] 34.8 µM | [12] 34.7 µM | [13] 34.4 µM | [14] 37.1 µM | [15] 28.6 µM | [16] 30.4 µM
inactive: [1] | [2] | [4] | [5] | [17] | [18] | [19] | [20]

CCOP(=S)(OCC)SCSP(=S)(OCC)OCC
active: [3] 13.9 µM | [6] 10 µM | [9] 31.6 µM
inactive: all other assays above

Nc1cccc2ccccc12
active: [1] 15.2 µM | [3] 31.6 µM | [6] 27.1 µM | [9] 13.6 µM | [10] 20 µM | [11] 32 µM | [12] 27.7 µM | [14] 33.1 µM | [15] 25.9 µM | [16] 20 µM
inactive: all other assays above

CCOP(=S)(OCC)SCCS(=O)(=O)CC
inactive: all assays above

O=C(O)C(F)(F)C(F)(F)C(F)(F)C(F)(F)C(F)(F)C(F)(F)C(F)(F)C(F)(F)C(F)(F)C(F)(F)F
active: [1] 0.141 µM | [3] 6.56 µM and 4.76 µM and 4.7 µM | [6] 17.1 µM and 5.73 µM and 3.66 µM | [7] 835 nM and 906 nM | [8] 13.1 µM and 6.18 µM and 6.3 µM | [9] 4.01 µM and 2.28 µM and 2.17 µM | [10] 10.8 µM and 5.03 µM and 4.97 µM | [11] 9.04 µM and 5.23 µM and 5.22 µM | [12] 9.33 µM and 5.14 µM and 5.31 µM | [13] 11.5 µM and 4.94 µM and 5.08 µM | [14] 6.98 µM and 5.59 µM and 6.54 µM | [15] 11.7 µM and 3.07 µM and 4.25 µM | [16] 10.7 µM and 5.61 µM and 5.09 µM | [17] 12.9 µM and 5 µM and 4.73 µM | [18] 6.91 µM and 5.45 µM and 5.25 µM | [19] 9.99 µM and 5.01 µM and 5.38 µM | [20] 10.8 µM and 3.41 µM and 5.06 µM
inactive: [1] | [2] | [4] | [5] | [7]

NC(=S)Nc1ccccc1
inactive: all assays above

C=C(C)C(=O)[O][Sn]([CH2]CCC)([CH2]CCC)[CH2]CCC
inactive: [7]
active: [1] 1.54 µM | [2] 1.15 µM | [3] 0.148 µM | [4] 0.391 µM | [5] 0.148 µM | [6] 0.374 µM | [8] 0.148 µM | [9] 0.15 µM | [10] 0.148 µM | [11] 0.242 µM | [12] 0.344 µM | [13] 0.148 µM | [14] 0.148 µM | [15] 0.148 µM | [16] 0.254 µM | [17] 354 nM | [18] 181 nM | [19] 282 nM | [20] 0.148 µM
